# Experimental data taken from publication PMC11006913.
# Where a chain is given by its changes, count along the chain named.
# How the values were obtained:
# Assay in all cases: PBM; 200 nM protein, PBS
# Conditions in all cases: dsDNA, one strand shown
# HOXA7 [1] = target: HOXA7 (Homo sapiens, UniProt P31268 116-202)
# HOXA7 [2] = target: HOXA7 (Homo sapiens, UniProt P31268 116-202, W177C)
# HOXC10 [3] = target: HOXC10 (Homo sapiens, UniProt Q9NYD6 254-340)
# NKX2-4 = target: T1, NKX2-4 (Homo sapiens, UniProt Q9H2Z4 175-261, T231S)
# T1 sequence: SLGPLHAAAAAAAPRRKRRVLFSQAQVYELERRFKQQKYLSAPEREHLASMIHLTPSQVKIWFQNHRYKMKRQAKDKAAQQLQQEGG
# NKX2-6 [4] = target: T2, NKX2-6 (Homo sapiens, UniProt A6NCS4 118-204, R150C)
# T2 sequence: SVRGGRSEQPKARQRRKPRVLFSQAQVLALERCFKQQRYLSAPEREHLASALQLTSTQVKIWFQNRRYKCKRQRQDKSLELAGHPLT
# NKX2-6 [5] = target: T3, NKX2-6 (Homo sapiens, UniProt A6NCS4 118-204, F151L)
# T3 sequence: T2 sequence with C33R, F34L
# NKX3-2 [6] = target: NKX3-2 (Homo sapiens, UniProt P78367 192-278, P234S)
# Sequence of NKX3-2 (Homo sapiens, UniProt P78367 192-278, P234S) (P78367 192-278 P234S): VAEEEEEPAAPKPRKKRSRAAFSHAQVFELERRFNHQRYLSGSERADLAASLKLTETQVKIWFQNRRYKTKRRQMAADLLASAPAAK
# NKX3-2 [7] = target: NKX3-2 (Homo sapiens, UniProt P78367 192-278)
# Sequence of NKX3-2 (Homo sapiens, UniProt P78367 192-278) (P78367 192-278): as the sequence (P78367 192-278 P234S) above, with S43P counted along it
# PAX4 [8] = target: T4, PAX4 (Homo sapiens, UniProt O43316 9-242, R200K)
# T4 sequence: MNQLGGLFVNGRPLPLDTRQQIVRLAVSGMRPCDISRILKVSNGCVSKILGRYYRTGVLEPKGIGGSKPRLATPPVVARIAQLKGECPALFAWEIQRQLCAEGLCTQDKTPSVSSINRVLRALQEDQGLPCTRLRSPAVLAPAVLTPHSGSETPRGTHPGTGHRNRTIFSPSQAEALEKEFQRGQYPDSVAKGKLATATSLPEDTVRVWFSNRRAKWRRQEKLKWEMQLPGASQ
# PAX4 [9] = target: T5, PAX4 (Homo sapiens, UniProt O43316 9-242)
# T5 sequence: T4 sequence with K192R
# PAX4 [10] = target: T6, PAX4 (Homo sapiens, UniProt O43316 9-242, R200Q)
# T6 sequence: T4 sequence with K192Q
# PAX4 [11] = target: T7, PAX4 (Homo sapiens, UniProt O43316 9-242, F177V)
# T7 sequence: T4 sequence with F169V, K192R
# HOXC10 [12] = target: HOXC10 (Homo sapiens, UniProt Q9NYD6 254-340, K271E)
# Sequence of HOXC10 (Homo sapiens, UniProt Q9NYD6 254-340, K271E) (Q9NYD6 254-340 K271E): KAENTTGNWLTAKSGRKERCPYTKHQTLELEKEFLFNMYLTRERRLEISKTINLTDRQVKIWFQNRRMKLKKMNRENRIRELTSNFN
# PAX4 [13] = target: T8, PAX4 (Homo sapiens, UniProt O43316 9-242, F177Y)
# T8 sequence: T4 sequence with F169Y, K192R
# PAX4 [14] = target: T9, PAX4 (Homo sapiens, UniProt O43316 9-242, R227W)
# T9 sequence: T4 sequence with K192R, R219W
# Sequence of HOXA7 (Homo sapiens, UniProt P31268 116-202, W177C) (P31268 116-202 W177C): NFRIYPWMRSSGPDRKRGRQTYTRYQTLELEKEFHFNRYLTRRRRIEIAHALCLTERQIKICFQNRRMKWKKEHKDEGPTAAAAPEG
# Sequence of HOXC10 (Homo sapiens, UniProt Q9NYD6 254-340) (Q9NYD6 254-340): as the sequence (Q9NYD6 254-340 K271E) above, with E18K counted along it
# Sequence of HOXA7 (Homo sapiens, UniProt P31268 116-202) (P31268 116-202): as the sequence (P31268 116-202 W177C) above, with C62W counted along it
sequence,measurement,setting,value
ACTGAAGG,binding signal,HOXA7 [1],"8.48 upbm affinity estimate (log intensity, higher = more binding, comparable within an allelic series)"
same,binding signal,HOXA7 [2],"8.52 upbm affinity estimate (log intensity, higher = more binding, comparable within an allelic series)"
AGAGCAAG,binding signal,HOXA7 [1],"8.36 upbm affinity estimate (log intensity, higher = more binding, comparable within an allelic series)"
same,binding signal,HOXA7 [2],"8.46 upbm affinity estimate (log intensity, higher = more binding, comparable within an allelic series)"
AGAGCCTG,binding signal,HOXA7 [1],"8.58 upbm affinity estimate (log intensity, higher = more binding, comparable within an allelic series)"
same,binding signal,HOXA7 [2],"8.43 upbm affinity estimate (log intensity, higher = more binding, comparable within an allelic series)"
GGAACTCA,binding signal,HOXA7 [1],"8.54 upbm affinity estimate (log intensity, higher = more binding, comparable within an allelic series)"
same,binding signal,HOXA7 [2],"8.56 upbm affinity estimate (log intensity, higher = more binding, comparable within an allelic series)"
CCTTCGAC,binding signal,HOXA7 [1],"8.4 upbm affinity estimate (log intensity, higher = more binding, comparable within an allelic series)"
same,binding signal,HOXA7 [2],"8.45 upbm affinity estimate (log intensity, higher = more binding, comparable within an allelic series)"
CAGAGGAG,binding signal,HOXA7 [1],"8.43 upbm affinity estimate (log intensity, higher = more binding, comparable within an allelic series)"
same,binding signal,HOXA7 [2],"8.46 upbm affinity estimate (log intensity, higher = more binding, comparable within an allelic series)"
CCAGGTCG,binding signal,HOXA7 [1],"8.48 upbm affinity estimate (log intensity, higher = more binding, comparable within an allelic series)"
same,binding signal,HOXA7 [2],"8.45 upbm affinity estimate (log intensity, higher = more binding, comparable within an allelic series)"
TGAGAGCA,binding signal,HOXA7 [1],"8.62 upbm affinity estimate (log intensity, higher = more binding, comparable within an allelic series)"
same,binding signal,HOXA7 [2],"8.54 upbm affinity estimate (log intensity, higher = more binding, comparable within an allelic series)"
AAGCGGCG,binding signal,HOXA7 [1],"8.49 upbm affinity estimate (log intensity, higher = more binding, comparable within an allelic series)"
same,binding signal,HOXA7 [2],"8.33 upbm affinity estimate (log intensity, higher = more binding, comparable within an allelic series)"
CCATAATC,binding signal,HOXA7 [1],"9.89 upbm affinity estimate (log intensity, higher = more binding, comparable within an allelic series)"
same,binding signal,HOXA7 [2],"8.75 upbm affinity estimate (log intensity, higher = more binding, comparable within an allelic series)"
AGCCGCTG,binding signal,HOXA7 [1],"8.52 upbm affinity estimate (log intensity, higher = more binding, comparable within an allelic series)"
same,binding signal,HOXA7 [2],"8.43 upbm affinity estimate (log intensity, higher = more binding, comparable within an allelic series)"
AAATGGGG,binding signal,HOXA7 [1],"9.82 upbm affinity estimate (log intensity, higher = more binding, comparable within an allelic series)"
same,binding signal,HOXA7 [2],"8.64 upbm affinity estimate (log intensity, higher = more binding, comparable within an allelic series)"
TATGTGCA,binding signal,HOXC10 [3],"10.7 upbm affinity estimate (log intensity, higher = more binding, comparable within an allelic series)"
ATGCCATA,binding signal,HOXC10 [3],"11 upbm affinity estimate (log intensity, higher = more binding, comparable within an allelic series)"
GCACTTTA,binding signal,NKX2-4,"12.8 upbm affinity estimate (log intensity, higher = more binding, comparable within an allelic series)"
same,binding signal,NKX2-6 [4],"11.7 upbm affinity estimate (log intensity, higher = more binding, comparable within an allelic series)"
same,binding signal,NKX2-6 [5],"10.7 upbm affinity estimate (log intensity, higher = more binding, comparable within an allelic series)"
same,binding signal,NKX3-2 [6],"12.5 upbm affinity estimate (log intensity, higher = more binding, comparable within an allelic series)"
same,binding signal,NKX3-2 [7],"12.6 upbm affinity estimate (log intensity, higher = more binding, comparable within an allelic series)"
GCTCGGTA,binding signal,HOXA7 [1],"8.46 upbm affinity estimate (log intensity, higher = more binding, comparable within an allelic series)"
same,binding signal,HOXA7 [2],"8.43 upbm affinity estimate (log intensity, higher = more binding, comparable within an allelic series)"
CCCCGTTA,binding signal,HOXA7 [1],"9.61 upbm affinity estimate (log intensity, higher = more binding, comparable within an allelic series)"
same,binding signal,HOXA7 [2],"8.75 upbm affinity estimate (log intensity, higher = more binding, comparable within an allelic series)"
TTACACAA,binding signal,HOXC10 [3],"10.5 upbm affinity estimate (log intensity, higher = more binding, comparable within an allelic series)"
GGCGGTCA,binding signal,HOXA7 [1],"8.58 upbm affinity estimate (log intensity, higher = more binding, comparable within an allelic series)"
same,binding signal,HOXA7 [2],"8.5 upbm affinity estimate (log intensity, higher = more binding, comparable within an allelic series)"
AGAAGGCG,binding signal,HOXA7 [1],"8.35 upbm affinity estimate (log intensity, higher = more binding, comparable within an allelic series)"
same,binding signal,HOXA7 [2],"8.41 upbm affinity estimate (log intensity, higher = more binding, comparable within an allelic series)"
CGTCCACC,binding signal,HOXA7 [1],"8.57 upbm affinity estimate (log intensity, higher = more binding, comparable within an allelic series)"
same,binding signal,HOXA7 [2],"8.48 upbm affinity estimate (log intensity, higher = more binding, comparable within an allelic series)"
AATACTAG,binding signal,HOXC10 [3],"10.7 upbm affinity estimate (log intensity, higher = more binding, comparable within an allelic series)"
GACAGTAA,binding signal,HOXC10 [3],"11 upbm affinity estimate (log intensity, higher = more binding, comparable within an allelic series)"
AGAATGAT,binding signal,HOXA7 [1],"9.52 upbm affinity estimate (log intensity, higher = more binding, comparable within an allelic series)"
same,binding signal,HOXA7 [2],"8.8 upbm affinity estimate (log intensity, higher = more binding, comparable within an allelic series)"
GCTTTCGA,binding signal,HOXA7 [1],"8.45 upbm affinity estimate (log intensity, higher = more binding, comparable within an allelic series)"
same,binding signal,HOXA7 [2],"8.45 upbm affinity estimate (log intensity, higher = more binding, comparable within an allelic series)"
CTCTGAGC,binding signal,HOXA7 [1],"8.36 upbm affinity estimate (log intensity, higher = more binding, comparable within an allelic series)"
same,binding signal,HOXA7 [2],"8.46 upbm affinity estimate (log intensity, higher = more binding, comparable within an allelic series)"
AGGAGCCT,binding signal,HOXA7 [1],"8.33 upbm affinity estimate (log intensity, higher = more binding, comparable within an allelic series)"
same,binding signal,HOXA7 [2],"8.35 upbm affinity estimate (log intensity, higher = more binding, comparable within an allelic series)"
CCTCGAGG,binding signal,HOXA7 [1],"8.59 upbm affinity estimate (log intensity, higher = more binding, comparable within an allelic series)"
same,binding signal,HOXA7 [2],"8.59 upbm affinity estimate (log intensity, higher = more binding, comparable within an allelic series)"
AGTAGTTA,binding signal,HOXA7 [1],"10 upbm affinity estimate (log intensity, higher = more binding, comparable within an allelic series)"
same,binding signal,HOXA7 [2],"8.75 upbm affinity estimate (log intensity, higher = more binding, comparable within an allelic series)"
CTTTTTTA,binding signal,HOXC10 [3],"11.2 upbm affinity estimate (log intensity, higher = more binding, comparable within an allelic series)"
CGGTCCGC,binding signal,HOXA7 [1],"8.63 upbm affinity estimate (log intensity, higher = more binding, comparable within an allelic series)"
same,binding signal,HOXA7 [2],"8.41 upbm affinity estimate (log intensity, higher = more binding, comparable within an allelic series)"
ATTCGTAA,binding signal,HOXC10 [3],"10.8 upbm affinity estimate (log intensity, higher = more binding, comparable within an allelic series)"
AAATGGTA,binding signal,HOXC10 [3],"10.9 upbm affinity estimate (log intensity, higher = more binding, comparable within an allelic series)"
GATGTTAA,binding signal,HOXC10 [3],"10.8 upbm affinity estimate (log intensity, higher = more binding, comparable within an allelic series)"
AGCATGCT,binding signal,HOXA7 [1],"8.54 upbm affinity estimate (log intensity, higher = more binding, comparable within an allelic series)"
same,binding signal,HOXA7 [2],"8.54 upbm affinity estimate (log intensity, higher = more binding, comparable within an allelic series)"
AACAATCA,binding signal,HOXC10 [3],"10.9 upbm affinity estimate (log intensity, higher = more binding, comparable within an allelic series)"
CAGCAACC,binding signal,HOXA7 [1],"8.52 upbm affinity estimate (log intensity, higher = more binding, comparable within an allelic series)"
same,binding signal,HOXA7 [2],"8.47 upbm affinity estimate (log intensity, higher = more binding, comparable within an allelic series)"
CCTTCCGC,binding signal,HOXA7 [1],"8.39 upbm affinity estimate (log intensity, higher = more binding, comparable within an allelic series)"
same,binding signal,HOXA7 [2],"8.37 upbm affinity estimate (log intensity, higher = more binding, comparable within an allelic series)"
AGATGTTA,binding signal,HOXC10 [3],"10.8 upbm affinity estimate (log intensity, higher = more binding, comparable within an allelic series)"
CCATTACA,binding signal,HOXA7 [1],"10.6 upbm affinity estimate (log intensity, higher = more binding, comparable within an allelic series)"
same,binding signal,HOXA7 [2],"8.97 upbm affinity estimate (log intensity, higher = more binding, comparable within an allelic series)"
GTACTTTA,binding signal,NKX2-4,"12.8 upbm affinity estimate (log intensity, higher = more binding, comparable within an allelic series)"
GCACGTTA,binding signal,HOXC10 [3],"10.7 upbm affinity estimate (log intensity, higher = more binding, comparable within an allelic series)"
ACCGCTCC,binding signal,HOXA7 [1],"8.61 upbm affinity estimate (log intensity, higher = more binding, comparable within an allelic series)"
same,binding signal,HOXA7 [2],"8.49 upbm affinity estimate (log intensity, higher = more binding, comparable within an allelic series)"
TGTTACAA,binding signal,HOXC10 [3],"10.6 upbm affinity estimate (log intensity, higher = more binding, comparable within an allelic series)"
AGGCTGGA,binding signal,HOXA7 [1],"8.5 upbm affinity estimate (log intensity, higher = more binding, comparable within an allelic series)"
same,binding signal,HOXA7 [2],"8.45 upbm affinity estimate (log intensity, higher = more binding, comparable within an allelic series)"
CTCAGCTC,binding signal,HOXA7 [1],"8.44 upbm affinity estimate (log intensity, higher = more binding, comparable within an allelic series)"
same,binding signal,HOXA7 [2],"8.39 upbm affinity estimate (log intensity, higher = more binding, comparable within an allelic series)"
CACATAAC,binding signal,HOXA7 [1],"9.46 upbm affinity estimate (log intensity, higher = more binding, comparable within an allelic series)"
same,binding signal,HOXA7 [2],"8.81 upbm affinity estimate (log intensity, higher = more binding, comparable within an allelic series)"
CCGTAATA,binding signal,HOXA7 [1],"10.2 upbm affinity estimate (log intensity, higher = more binding, comparable within an allelic series)"
same,binding signal,HOXA7 [2],"8.79 upbm affinity estimate (log intensity, higher = more binding, comparable within an allelic series)"
CGGAAGGC,binding signal,HOXA7 [1],"8.5 upbm affinity estimate (log intensity, higher = more binding, comparable within an allelic series)"
same,binding signal,HOXA7 [2],"8.35 upbm affinity estimate (log intensity, higher = more binding, comparable within an allelic series)"
AGCTCGGA,binding signal,HOXA7 [1],"8.37 upbm affinity estimate (log intensity, higher = more binding, comparable within an allelic series)"
same,binding signal,HOXA7 [2],"8.35 upbm affinity estimate (log intensity, higher = more binding, comparable within an allelic series)"
AGGGAGGC,binding signal,HOXC10 [3],"9.98 upbm affinity estimate (log intensity, higher = more binding, comparable within an allelic series)"
same,binding signal,PAX4 [8],"9.2 upbm affinity estimate (log intensity, higher = more binding, comparable within an allelic series)"
same,binding signal,PAX4 [9],"9.2 upbm affinity estimate (log intensity, higher = more binding, comparable within an allelic series)"
same,binding signal,PAX4 [10],"9.17 upbm affinity estimate (log intensity, higher = more binding, comparable within an allelic series)"
same,binding signal,PAX4 [11],"9.02 upbm affinity estimate (log intensity, higher = more binding, comparable within an allelic series)"
same,binding signal,HOXC10 [12],"10 upbm affinity estimate (log intensity, higher = more binding, comparable within an allelic series)"
same,binding signal,PAX4 [13],"9.16 upbm affinity estimate (log intensity, higher = more binding, comparable within an allelic series)"
same,binding signal,PAX4 [14],"9.18 upbm affinity estimate (log intensity, higher = more binding, comparable within an allelic series)"
CAAATAAA,binding signal,HOXC10 [3],"11.4 upbm affinity estimate (log intensity, higher = more binding, comparable within an allelic series)"
